# Measured values reported in PMC7862700, “An all-to-all approach to the identification of sequence-specific readers for epigenetic DNA modifications on cytosine”.
# Assays:
# Assay in all cases: DAPPL (digital affinity profiling via proximity ligation, sequencing); 10 mM Tris-HCl pH 7.5, 50 mM NaCl, 1 mM DTT, 4% glycerol, room temperature, 30 min; GST-TFs on glutathione beads, 16-mer random dsDNA library, 0.1% formaldehyde crosslink after washing; high values mean tight binding
# [1] = biological target: T1, FEV (Homo sapiens, UniProt Q99581 1-238); settings: protein: recombinant; tags: N-terminal GST; dsDNA, one strand shown
# T1 sequence: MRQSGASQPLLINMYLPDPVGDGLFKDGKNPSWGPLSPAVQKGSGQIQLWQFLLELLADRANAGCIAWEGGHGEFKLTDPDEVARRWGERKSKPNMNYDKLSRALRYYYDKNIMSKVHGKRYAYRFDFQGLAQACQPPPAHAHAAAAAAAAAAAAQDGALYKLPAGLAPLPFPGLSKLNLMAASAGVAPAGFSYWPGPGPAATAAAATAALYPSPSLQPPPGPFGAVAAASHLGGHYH
# In short: (§1)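 Sequencing on an Illumina NextSeq500 followed washing, crosslinking with 0.1% formaldehyde, proximity ligation (BsaI/T4 ligase, 1 h, 37 °C) and PCR amplification of pools that had been incubated for 30 min at room temperature with 200 nmole of a random double-stranded 16-mer DNA library in Tris/NaCl/DTT/glycerol buffer. Each pool held DNA-barcoded human transcription factors, expressed in yeast as GST fusions and captured on glutathione beads, plus a tag-only sample. Binding signal is a hexamer's read frequency for a factor divided by its frequency in the tag-only sample.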
# [2] = biological target: ETV5 (Homo sapiens, UniProt P41161 1-510); settings: protein: recombinant; tags: N-terminal GST; dsDNA, one strand shown
# ETV5, sequence (P41161 whole entry): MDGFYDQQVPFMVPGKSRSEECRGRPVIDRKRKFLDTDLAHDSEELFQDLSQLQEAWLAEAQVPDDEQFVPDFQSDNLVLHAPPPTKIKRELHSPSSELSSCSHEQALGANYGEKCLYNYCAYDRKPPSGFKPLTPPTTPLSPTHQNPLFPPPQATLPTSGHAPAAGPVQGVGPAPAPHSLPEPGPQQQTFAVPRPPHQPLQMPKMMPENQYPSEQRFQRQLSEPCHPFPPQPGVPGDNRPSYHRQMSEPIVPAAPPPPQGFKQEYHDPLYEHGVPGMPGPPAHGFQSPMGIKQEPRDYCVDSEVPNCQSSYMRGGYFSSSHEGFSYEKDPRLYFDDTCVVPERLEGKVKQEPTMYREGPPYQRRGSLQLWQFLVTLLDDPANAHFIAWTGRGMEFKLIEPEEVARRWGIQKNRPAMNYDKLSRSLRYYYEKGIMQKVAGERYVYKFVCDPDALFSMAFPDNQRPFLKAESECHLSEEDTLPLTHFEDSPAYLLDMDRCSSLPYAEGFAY
# In short: as §1
# [3] = biological target: HSF1 (Homo sapiens, UniProt Q00613 1-529); settings: protein: recombinant; tags: N-terminal GST; chain copies: 3; dsDNA, one strand shown
# HSF1, sequence (Q00613 whole entry): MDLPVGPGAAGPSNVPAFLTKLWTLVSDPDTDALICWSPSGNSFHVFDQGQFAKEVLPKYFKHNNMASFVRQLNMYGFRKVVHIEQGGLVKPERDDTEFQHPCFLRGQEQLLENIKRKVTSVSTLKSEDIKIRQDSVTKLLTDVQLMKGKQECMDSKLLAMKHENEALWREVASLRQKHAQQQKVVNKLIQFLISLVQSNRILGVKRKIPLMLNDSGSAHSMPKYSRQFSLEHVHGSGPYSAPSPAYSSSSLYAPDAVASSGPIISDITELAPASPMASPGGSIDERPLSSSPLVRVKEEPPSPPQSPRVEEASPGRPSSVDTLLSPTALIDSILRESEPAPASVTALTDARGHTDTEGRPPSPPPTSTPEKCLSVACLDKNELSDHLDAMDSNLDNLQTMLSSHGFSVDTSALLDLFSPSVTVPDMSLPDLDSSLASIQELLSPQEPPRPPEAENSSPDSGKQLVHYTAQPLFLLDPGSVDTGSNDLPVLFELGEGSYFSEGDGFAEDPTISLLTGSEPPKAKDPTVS
# In short: as §1
# [4] = biological target: T2, SPIC (Homo sapiens, UniProt Q8N5J4 1-248); settings: protein: recombinant; tags: N-terminal GST; dsDNA, one strand shown
# T2 sequence: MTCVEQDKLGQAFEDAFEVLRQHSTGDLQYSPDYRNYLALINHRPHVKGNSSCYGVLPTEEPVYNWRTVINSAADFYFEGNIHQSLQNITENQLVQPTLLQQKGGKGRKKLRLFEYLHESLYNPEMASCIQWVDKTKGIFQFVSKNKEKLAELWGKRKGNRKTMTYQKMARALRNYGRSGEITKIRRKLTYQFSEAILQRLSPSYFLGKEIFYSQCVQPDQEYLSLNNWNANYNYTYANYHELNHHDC
# In short: as §1
# [5] = biological target: ELF4 (Homo sapiens, UniProt Q99607 1-663); settings: protein: recombinant; tags: N-terminal GST; dsDNA, one strand shown
# ELF4, sequence (Q99607 whole entry): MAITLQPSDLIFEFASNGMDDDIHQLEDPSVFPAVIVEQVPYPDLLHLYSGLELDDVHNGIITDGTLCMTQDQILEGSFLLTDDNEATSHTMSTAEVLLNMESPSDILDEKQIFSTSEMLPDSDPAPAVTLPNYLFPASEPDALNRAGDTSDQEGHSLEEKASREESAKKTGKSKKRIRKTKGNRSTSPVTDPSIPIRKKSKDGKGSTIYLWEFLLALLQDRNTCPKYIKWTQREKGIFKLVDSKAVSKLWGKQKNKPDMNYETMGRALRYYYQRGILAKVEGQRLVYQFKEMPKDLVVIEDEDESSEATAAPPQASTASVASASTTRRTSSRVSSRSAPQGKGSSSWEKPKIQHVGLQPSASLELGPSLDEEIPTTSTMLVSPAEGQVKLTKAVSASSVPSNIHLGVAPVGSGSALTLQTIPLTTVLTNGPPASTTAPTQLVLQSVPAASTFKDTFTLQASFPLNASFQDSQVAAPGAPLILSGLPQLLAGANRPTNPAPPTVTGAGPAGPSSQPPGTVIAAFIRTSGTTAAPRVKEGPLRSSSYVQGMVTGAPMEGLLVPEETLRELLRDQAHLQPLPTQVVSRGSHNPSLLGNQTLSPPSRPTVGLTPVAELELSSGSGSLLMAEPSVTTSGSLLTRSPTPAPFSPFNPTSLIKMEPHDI
# In short: as §1
# [6] = biological target: T3, ELK4 (Homo sapiens, UniProt P28324-2 1-405); settings: protein: recombinant; tags: N-terminal GST; dsDNA, one strand shown
# T3 sequence: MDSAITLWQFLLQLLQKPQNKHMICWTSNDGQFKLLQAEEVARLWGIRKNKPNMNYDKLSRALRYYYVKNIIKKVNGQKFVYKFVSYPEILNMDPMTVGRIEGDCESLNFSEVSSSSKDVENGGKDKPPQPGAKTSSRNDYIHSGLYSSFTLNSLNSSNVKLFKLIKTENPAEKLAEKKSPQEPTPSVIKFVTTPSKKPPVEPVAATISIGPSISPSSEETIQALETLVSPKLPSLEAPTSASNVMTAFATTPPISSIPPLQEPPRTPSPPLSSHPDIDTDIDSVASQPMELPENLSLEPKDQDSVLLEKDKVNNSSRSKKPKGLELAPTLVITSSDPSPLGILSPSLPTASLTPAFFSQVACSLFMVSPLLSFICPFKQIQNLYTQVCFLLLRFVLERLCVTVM
# In short: as §1
# [7] = biological target: T4, ETV2 (Homo sapiens, UniProt O00321 1-342); settings: protein: recombinant; tags: N-terminal GST; dsDNA, one strand shown
# T4 sequence: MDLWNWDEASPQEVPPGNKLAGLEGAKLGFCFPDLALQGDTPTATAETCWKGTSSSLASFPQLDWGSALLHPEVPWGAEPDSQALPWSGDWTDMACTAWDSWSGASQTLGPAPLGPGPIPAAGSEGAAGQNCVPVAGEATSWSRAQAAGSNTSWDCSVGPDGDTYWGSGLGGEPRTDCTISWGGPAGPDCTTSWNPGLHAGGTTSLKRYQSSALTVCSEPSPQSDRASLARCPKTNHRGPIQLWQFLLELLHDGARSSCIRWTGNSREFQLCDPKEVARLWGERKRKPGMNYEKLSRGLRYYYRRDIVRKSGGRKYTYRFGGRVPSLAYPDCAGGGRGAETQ
# In short: as §1
# [8] = biological target: T5, ELF3 (Homo sapiens, UniProt P78545 1-371); settings: protein: recombinant; tags: N-terminal GST; dsDNA, one strand shown
# T5 sequence: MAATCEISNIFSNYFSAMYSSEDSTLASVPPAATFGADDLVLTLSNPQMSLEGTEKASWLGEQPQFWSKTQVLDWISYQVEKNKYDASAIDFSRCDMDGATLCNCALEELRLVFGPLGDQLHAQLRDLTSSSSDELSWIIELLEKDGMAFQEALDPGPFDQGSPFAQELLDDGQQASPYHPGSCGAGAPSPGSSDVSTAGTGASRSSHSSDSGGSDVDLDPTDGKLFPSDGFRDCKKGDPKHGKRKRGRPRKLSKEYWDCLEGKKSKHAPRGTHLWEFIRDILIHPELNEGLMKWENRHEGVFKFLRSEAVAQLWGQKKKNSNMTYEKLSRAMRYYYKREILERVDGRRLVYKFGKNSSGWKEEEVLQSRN
# In short: as §1
# [9] = biological target: CRX (Homo sapiens, UniProt O43186 1-299); settings: protein: recombinant; tags: N-terminal GST; dsDNA, one strand shown
# CRX, sequence (O43186 whole entry): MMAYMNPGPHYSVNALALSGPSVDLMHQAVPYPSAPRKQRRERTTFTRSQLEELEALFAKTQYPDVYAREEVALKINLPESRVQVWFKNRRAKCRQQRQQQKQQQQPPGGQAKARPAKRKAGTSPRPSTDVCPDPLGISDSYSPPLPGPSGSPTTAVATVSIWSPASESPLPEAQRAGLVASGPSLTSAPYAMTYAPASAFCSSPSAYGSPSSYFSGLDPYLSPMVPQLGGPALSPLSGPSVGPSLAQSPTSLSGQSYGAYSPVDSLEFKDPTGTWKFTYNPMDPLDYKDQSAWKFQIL
# In short: as §1
# [10] = biological target: ETV1 (Homo sapiens, UniProt P50549 1-477); settings: protein: recombinant; tags: N-terminal GST; dsDNA, one strand shown
# ETV1, sequence (P50549 whole entry): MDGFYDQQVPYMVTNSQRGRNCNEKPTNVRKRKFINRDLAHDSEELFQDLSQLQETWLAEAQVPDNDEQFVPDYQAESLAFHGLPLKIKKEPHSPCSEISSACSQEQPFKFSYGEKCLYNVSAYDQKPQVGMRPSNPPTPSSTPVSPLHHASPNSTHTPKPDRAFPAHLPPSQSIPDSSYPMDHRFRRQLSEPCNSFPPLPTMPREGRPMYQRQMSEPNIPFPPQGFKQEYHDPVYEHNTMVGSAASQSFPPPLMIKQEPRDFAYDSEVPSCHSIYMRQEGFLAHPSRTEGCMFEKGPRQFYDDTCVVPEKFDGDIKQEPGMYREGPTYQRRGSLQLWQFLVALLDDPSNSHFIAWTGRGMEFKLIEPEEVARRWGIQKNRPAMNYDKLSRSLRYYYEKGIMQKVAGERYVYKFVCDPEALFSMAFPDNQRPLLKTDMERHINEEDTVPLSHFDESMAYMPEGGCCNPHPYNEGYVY
# In short: as §1
# [11] = biological target: T6, ERF (Homo sapiens, UniProt P50548 1-548); settings: protein: recombinant; tags: N-terminal GST; dsDNA, one strand shown
# T6 sequence: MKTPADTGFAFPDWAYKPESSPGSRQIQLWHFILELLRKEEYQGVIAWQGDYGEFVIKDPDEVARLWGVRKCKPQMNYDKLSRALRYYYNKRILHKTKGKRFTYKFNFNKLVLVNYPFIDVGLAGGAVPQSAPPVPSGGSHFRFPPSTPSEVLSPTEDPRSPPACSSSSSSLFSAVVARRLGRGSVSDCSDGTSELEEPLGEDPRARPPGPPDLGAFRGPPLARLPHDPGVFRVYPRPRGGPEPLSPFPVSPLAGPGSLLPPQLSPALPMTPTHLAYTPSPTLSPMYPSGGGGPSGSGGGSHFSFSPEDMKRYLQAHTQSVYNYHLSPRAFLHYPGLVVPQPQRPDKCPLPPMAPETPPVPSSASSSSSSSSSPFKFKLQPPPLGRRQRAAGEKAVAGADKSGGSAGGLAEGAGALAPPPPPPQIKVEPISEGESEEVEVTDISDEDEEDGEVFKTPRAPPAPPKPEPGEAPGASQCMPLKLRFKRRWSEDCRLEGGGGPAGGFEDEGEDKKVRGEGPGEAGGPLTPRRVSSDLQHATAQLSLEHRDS
# In short: as §1
# [12] = biological target: T7, ETV3L (Homo sapiens, UniProt Q6ZN32 1-361); settings: protein: recombinant; tags: N-terminal GST; dsDNA, one strand shown
# T7 sequence: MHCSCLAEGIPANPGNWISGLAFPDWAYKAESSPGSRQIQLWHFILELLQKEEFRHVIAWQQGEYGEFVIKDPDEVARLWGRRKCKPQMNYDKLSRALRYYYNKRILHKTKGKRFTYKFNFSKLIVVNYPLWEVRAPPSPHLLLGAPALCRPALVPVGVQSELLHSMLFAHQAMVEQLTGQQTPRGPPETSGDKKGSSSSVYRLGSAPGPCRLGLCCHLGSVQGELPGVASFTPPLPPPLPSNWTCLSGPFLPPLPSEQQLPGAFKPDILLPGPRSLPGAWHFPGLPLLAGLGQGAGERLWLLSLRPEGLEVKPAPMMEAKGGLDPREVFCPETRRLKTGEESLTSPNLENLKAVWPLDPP
# In short: as §1
# [13] = biological target: T8, ETS2 (Homo sapiens, UniProt P15036 1-469); settings: protein: recombinant; tags: N-terminal GST; dsDNA, one strand shown
# T8 sequence: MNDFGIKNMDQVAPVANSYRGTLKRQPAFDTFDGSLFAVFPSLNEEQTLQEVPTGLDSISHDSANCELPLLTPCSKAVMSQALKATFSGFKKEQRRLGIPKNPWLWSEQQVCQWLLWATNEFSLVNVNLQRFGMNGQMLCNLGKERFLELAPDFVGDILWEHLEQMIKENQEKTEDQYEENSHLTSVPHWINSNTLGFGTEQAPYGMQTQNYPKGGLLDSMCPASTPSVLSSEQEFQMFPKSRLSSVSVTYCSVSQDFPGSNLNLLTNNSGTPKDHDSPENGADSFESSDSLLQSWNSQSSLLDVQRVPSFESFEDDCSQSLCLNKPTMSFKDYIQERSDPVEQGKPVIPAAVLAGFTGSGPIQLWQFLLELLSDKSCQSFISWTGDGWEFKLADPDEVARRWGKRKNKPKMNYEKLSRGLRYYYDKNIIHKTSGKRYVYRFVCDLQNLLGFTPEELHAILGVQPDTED
# In short: as §1
# [14] = biological target: T9, SPDEF (Homo sapiens, UniProt O95238 1-335); settings: protein: recombinant; tags: N-terminal GST; dsDNA, one strand shown
# T9 sequence: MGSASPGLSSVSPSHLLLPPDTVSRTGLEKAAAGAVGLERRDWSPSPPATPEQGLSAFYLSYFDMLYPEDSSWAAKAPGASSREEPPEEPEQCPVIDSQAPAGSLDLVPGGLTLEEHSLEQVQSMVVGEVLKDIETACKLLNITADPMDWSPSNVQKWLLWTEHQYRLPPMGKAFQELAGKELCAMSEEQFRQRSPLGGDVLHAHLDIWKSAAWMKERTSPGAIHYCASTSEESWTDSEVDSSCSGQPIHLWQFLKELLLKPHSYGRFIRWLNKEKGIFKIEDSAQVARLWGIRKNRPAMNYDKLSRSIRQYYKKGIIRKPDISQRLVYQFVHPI
# In short: as §1
# [15] = biological target: T10, ETV7 (Homo sapiens, UniProt Q9Y603 1-341); settings: protein: recombinant; tags: N-terminal GST; dsDNA, one strand shown
# T10 sequence: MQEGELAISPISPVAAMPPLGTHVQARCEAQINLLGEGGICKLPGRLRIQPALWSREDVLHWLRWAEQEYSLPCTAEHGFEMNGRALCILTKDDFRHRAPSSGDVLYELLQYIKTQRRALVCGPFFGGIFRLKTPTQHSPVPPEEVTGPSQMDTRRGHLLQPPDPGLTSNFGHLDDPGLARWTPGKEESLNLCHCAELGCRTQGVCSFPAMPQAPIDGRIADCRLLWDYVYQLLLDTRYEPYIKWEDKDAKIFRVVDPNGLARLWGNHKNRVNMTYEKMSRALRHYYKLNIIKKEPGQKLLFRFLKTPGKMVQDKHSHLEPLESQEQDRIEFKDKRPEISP
# In short: as §1
# [16] = biological target: T11, ELF5 (Homo sapiens, UniProt Q9UKW6-2 1-255); settings: protein: recombinant; tags: N-terminal GST; dsDNA, one strand shown
# T11 sequence: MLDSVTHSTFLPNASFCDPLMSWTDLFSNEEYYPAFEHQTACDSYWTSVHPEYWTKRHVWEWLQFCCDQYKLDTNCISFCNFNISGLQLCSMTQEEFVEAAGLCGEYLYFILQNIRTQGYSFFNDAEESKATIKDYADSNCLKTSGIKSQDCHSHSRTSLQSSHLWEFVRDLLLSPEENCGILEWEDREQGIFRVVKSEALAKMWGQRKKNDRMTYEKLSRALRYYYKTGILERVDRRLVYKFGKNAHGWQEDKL
# In short: as §1
# [17] = biological target: T12, ETV3 (Homo sapiens, UniProt P41162-2 1-143); settings: protein: recombinant; tags: N-terminal GST; dsDNA, one strand shown
# T12 sequence: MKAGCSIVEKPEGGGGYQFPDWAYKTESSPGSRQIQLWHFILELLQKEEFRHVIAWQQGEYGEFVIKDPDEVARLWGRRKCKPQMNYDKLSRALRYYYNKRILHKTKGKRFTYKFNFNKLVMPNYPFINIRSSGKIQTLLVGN
# In short: as §1
# [18] = biological target: ETV6 (Homo sapiens, UniProt P41212 1-452); settings: protein: recombinant; tags: N-terminal GST; dsDNA, one strand shown
# ETV6, sequence (P41212 whole entry): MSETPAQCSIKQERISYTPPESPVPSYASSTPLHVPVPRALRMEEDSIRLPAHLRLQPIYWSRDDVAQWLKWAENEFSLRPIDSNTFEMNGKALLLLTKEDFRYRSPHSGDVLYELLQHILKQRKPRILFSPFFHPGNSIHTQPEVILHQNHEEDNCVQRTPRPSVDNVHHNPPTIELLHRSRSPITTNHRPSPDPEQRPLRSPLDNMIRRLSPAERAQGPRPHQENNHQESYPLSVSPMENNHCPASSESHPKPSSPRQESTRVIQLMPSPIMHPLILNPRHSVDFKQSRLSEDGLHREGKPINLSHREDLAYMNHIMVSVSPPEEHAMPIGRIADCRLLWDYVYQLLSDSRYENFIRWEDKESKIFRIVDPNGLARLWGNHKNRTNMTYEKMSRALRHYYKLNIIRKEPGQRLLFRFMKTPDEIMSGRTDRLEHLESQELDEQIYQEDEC
# In short: as §1
sequence,measurement,setting,value
ATTCCA,binding signal,[1],"1.07 fold enrichment (6-mer frequency, TF over GST control)"
same,binding signal,[2],"1.18 fold enrichment (6-mer frequency, TF over GST control)"
same,binding signal,[3],"2.28 fold enrichment (6-mer frequency, TF over GST control)"
same,binding signal,[4],"1.14 fold enrichment (6-mer frequency, TF over GST control)"
same,binding signal,[5],"1.25 fold enrichment (6-mer frequency, TF over GST control)"
same,binding signal,[6],"1.19 fold enrichment (6-mer frequency, TF over GST control)"
same,binding signal,[7],"1.25 fold enrichment (6-mer frequency, TF over GST control)"
same,binding signal,[8],"1.04 fold enrichment (6-mer frequency, TF over GST control)"
same,binding signal,[9],"1.58 fold enrichment (6-mer frequency, TF over GST control)"
same,binding signal,[10],"1.11 fold enrichment (6-mer frequency, TF over GST control)"
same,binding signal,[11],"1.14 fold enrichment (6-mer frequency, TF over GST control)"
same,binding signal,[12],"1.31 fold enrichment (6-mer frequency, TF over GST control)"
same,binding signal,[13],"1.15 fold enrichment (6-mer frequency, TF over GST control)"
same,binding signal,[14],"1.11 fold enrichment (6-mer frequency, TF over GST control)"
same,binding signal,[15],"1.1 fold enrichment (6-mer frequency, TF over GST control)"
same,binding signal,[16],"1.15 fold enrichment (6-mer frequency, TF over GST control)"
same,binding signal,[17],"1.15 fold enrichment (6-mer frequency, TF over GST control)"
same,binding signal,[18],"1.19 fold enrichment (6-mer frequency, TF over GST control)"
